Sfp inh = inhibitors of Bacillus subtilis Sfp phosphopantetheinyl transferase. Biochemical Sfp PPTase activity, qHTS. actives 3.5% (n = 310,000). Q9F4F7. AID 1490. Potency, µM, for inactives: largest response in the series, negative = inhibition, hits mostly inhibitors;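 further: the enzyme is Sfp with the accession as filed and its product quenches rhodamine fluorescence; potency means the concentration at half of the fitted maximal effect; 0% = enzyme reaction without inhibitor and -100% = no enzyme wells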
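Compounds were incubated with enzyme (final 15 nM) for 15 min at room temperature before substrate addition started the reaction. Fluorescence at 525 nm excitation, 598 nm emission was recorded immediately and after 30 minutes.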
BAZ2B inh = inhibitors of human BAZ2B bromodomain | Q9UIF8 | AlphaScreen BAZ2B-H3K14Ac peptide displacement | Potency, µM (doses to about 114 µM), without a hit: at the top dose activity change, negative = inhibition, hits mostly inhibitors | actives 4.4% (n = 360,000); further: potency means the concentration at half of the fitted maximal effect; on the % scale 0 is the no-effect control and ±100 the full control effect; nearly all actives have a fitted effect of over 60% in size
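AlphaScreen displacement of biotin-H3(5-23)K14Ac peptide (50 nM final) from BAZ2B (50 nM final) in PBS pH 7.4, 0.01% Tween-20; complex preformed 30 min RT, then compounds (top 110 uM) 30 min RT, beads 20 min dark.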
JMJD2A Tudor inh = JMJD2A Tudor domain (human) inhibition; AlphaScreen JMJD2A-Tudor / H3K4me3 peptide binding; Potency, µM (doses to about 114 µM), without a hit: at the top dose activity change, negative = inhibition, most hits filed as inhibitors; actives 4.4% (n = 390,000); AID 504339; further: potency means the concentration at half of the fitted maximal effect; on the % scale 0 is the no-effect control and ±100 the full control effect; nearly all actives have a fitted effect of over 50% in size
G9a inh = inhibitors of human histone lysine methyltransferase G9a | actives 8.8% (n = 350,000) | G9a H3K9 monomethylation, AlphaScreen, 2 h | Potency, µM (doses to about 102 µM), inactives show top-dose activity, negative = inhibition, actives largely listed as inhibitors | AID 504332 | Q96KQ7; further: potency means the concentration at half of the fitted maximal effect; on the % scale 0 is the no-effect control and ±100 the full control effect; nearly all actives have a fitted effect of over 75% in size
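Chemiluminescent proximity detection of H3K9 monomethylation, read after 10 min bead incubation in the dark. Reaction: 20 nM G9a, 500 nM biotin-H3K9 peptide, 20 uM SAM cofactor, 2 h, room temperature, following 15 min enzyme-compound preincubation.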
HP1b binding inh = blocks HP1-beta chromodomain binding to methylated histone tails; AlphaScreen HP1-beta / biotin-H3K9me3 peptide binding; Potency, µM (top dose mostly 114 µM), for inactives: at the highest dose activity change, negative = inhibition, hits mostly inhibitors; actives 0.56% (n = 390,000); AID 540317; P83916; further: potency means the concentration at half of the fitted maximal effect; nearly all actives have a fitted effect of over 70% in size
Target sequence (P83916 whole entry, looked up): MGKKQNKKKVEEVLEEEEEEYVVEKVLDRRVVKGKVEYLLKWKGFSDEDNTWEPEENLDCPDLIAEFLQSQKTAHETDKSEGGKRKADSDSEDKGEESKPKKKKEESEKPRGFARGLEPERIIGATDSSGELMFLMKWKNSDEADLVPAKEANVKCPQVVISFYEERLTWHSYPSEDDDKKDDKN
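Compound inhibition of the preformed complex between 50 nM HP1-beta and 50 nM biotinylated H3K9me3 peptide was read by AlphaScreen. Buffer was PBS pH 7.4 with 0.01% Tween-20. Incubations ran 30 min at room temperature, with 10 ug/mL donor/acceptor beads.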
12-hLO 8HQ R1 = confirmation of human 12-lipoxygenase inhibitors, 8HQ series round 1. shares compounds with BAZ2B inh. purified 12-hLO, cuvette UV 234 nm product formation. Potency, µM, most hits filed as inhibitors. actives 60% (n = 35);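 active means compounds that slowed 12-hLO product formation enough to yield a measured IC50 potency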
KDM4E inh = blocks human JMJD2E demethylase activity. Potency, µM (titrated, usually from 57 µM), for inactives: top-dose activity, negative = inhibition, usual class: inhibitors. actives 89% (n = 130). shares compounds with BAZ2B inh. JMJD2E demethylase, FDH-coupled NADH fluorescence (FDH is formaldehyde dehydrogenase)
Target sequence (B2RXH2 1-337 limits assumed): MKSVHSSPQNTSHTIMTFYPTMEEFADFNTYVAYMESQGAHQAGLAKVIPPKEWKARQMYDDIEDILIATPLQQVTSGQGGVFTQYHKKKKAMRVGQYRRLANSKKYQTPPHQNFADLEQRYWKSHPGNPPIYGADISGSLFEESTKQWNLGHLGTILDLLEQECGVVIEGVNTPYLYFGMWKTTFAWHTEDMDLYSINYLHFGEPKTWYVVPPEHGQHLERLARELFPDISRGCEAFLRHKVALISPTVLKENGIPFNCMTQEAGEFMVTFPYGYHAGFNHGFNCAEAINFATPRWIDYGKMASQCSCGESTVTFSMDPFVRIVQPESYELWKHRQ
ME-1 prolif = ME-1 cell growth inhibition; Potency, µM (highest dose often 56.1 µM), inactives show at the top dose activity change, negative = inhibition, most hits filed as inhibitors; ME-1 cell proliferation, ATP luminescence, 48 h; AID 504370; actives 20% (n = 140); shares compounds with BAZ2B inh
* = called active by the depositor; i = inactive; u = inconclusive; x = not tested or not shown; ! = a repeat was not active; [ ] = dose if it differs, or a comment. In the library only some 12% were active in any assay of this set; here they are far more common. Unless noted, the call rests on the fitted dose curve; in most records, active means well fitted curve in the direction sought with a large enough effect; inconclusive means small, poorly fitted or top-dose-only effect, or another doubt; inactive means no such curve, though single readings can be large; an effect the other way counts as inactive or inconclusive.

SMILES | Sfp inh | BAZ2B inh | JMJD2A Tudor inh | G9a inh | HP1b binding inh | ME-1 prolif | others
CC(Cc1c[nH]c2ccccc12)C(=O)O (stereo not given) | 5% | 45µM* | 25µM* | 10µM* | u | -10%[25.6 µM]
c1ccc(-c2ccccn2)nc1 | -10% | 79µM* | u | 14µM*! | 68% | -13%
COc1ccc(CNC(=O)CN(C(=O)CCC(=O)Nc2ccccn2)c2cccc(C)c2)cc1 | -9% | 5% | -16% | x | 14% | x
Nc1cccc(N)c1 | x | x | x | x | x | -2%
c1ccc(CNc2nc(-c3cccnc3)nc3ccccc23)cc1 | -8% | -4% | -16% | -3% | 29% | x
CCCn1c(N)c(C(=O)CSc2nnc(C)n2Cc2ccccc2)c(=O)n(C)c1=O | 17% | 3% | 3% | -6% | 27% | x
c1cnc2c(c1)ccc1cccnc12 | 2.5µM* | 1.6µM* | 7.9µM* | 13µM* | 31% | 8.9µM*
Cc1ccc(NC(=O)C2CCN(S(=O)(=O)c3cnc[nH]3)CC2)cc1C | 2% | -5% | -12% | 2% | 10% | x
CCCC(=O)c1cc(O)c(O)cc1O | x | x | x | x | x | -1%
CC(=O)NC(c1cc(Cl)c2cccnc2c1O)C1CC1 (stereo not given) | x | 32µM* | u | 13%[12.7 µM] | 84% | x | 12-hLO 8HQ R1=3µM*;KDM4E inh=18µM*
Oc1csc(Cc2nc(-c3ccccc3F)cs2)n1 | -15% | -3% | -22% | u | 43% | 1%[25.6 µM]
c1ccc(-c2ccc(-c3ccccn3)nn2)nc1 | 16µM* | 2µM* | x | u | x | 18µM*
Cc1ccc(C=Nc2ccccc2C(N)=O)o1 | -50% | 7% | -3% | 33%[59 µM] | 29% | x
CCOC(=O)c1ccc(NC(=S)NC(=O)c2cncc(Br)c2)cc1 | -27% | -3% | -1% | u | 24% | x
CCOc1cccc(-c2cc(-c3n[nH]c(=S)n3CC)c3ccccc3n2)c1 | u | u | u | u | -16% | x
O=C(c1cccs1)N1CCN(CCc2ccccc2)CC1 | 10% | 9% | -13% | -33%[59 µM] | 30% | x
O=C(CNC(=O)COc1ccccc1)NCCN1CCOCC1 | x | -4% | -10% | 13%[59 µM] | 13% | x
CCCCCCCCCCCCCCCCCCOC[C@H](COP(=O)([O-])OCC[N+](C)(C)C)OC | 15% | x | x | 5%[12.7 µM] | x | 16%
CCOc1ccccc1N1CCN(C(=O)c2cc(C)oc2C)CC1 | 6% | -9% | -36% | -7%[12.7 µM] | -12% | x
O=C(NCCc1ccccc1)c1cccc(Br)n1 | -18% | x | x | -2% | x | -13%
COc1ccccc1OCCCC(=O)Nc1nccs1 | 14% | 3% | -11% | x | 42% | x
COc1ccc(-c2nc(N)n(C(=O)c3ccccc3)n2)cc1 | 5% | -21% | -4% | -26% | 34% | x
CC1=NN(c2ccccc2)C(=O)/C1=C/C=C/c1ccc(N(C)C)cc1 | -7% | 2µM* | 2.5µM* | 2µM* | 2.5µM* | u
CC(=O)NC(C)c1cc(F)c2cccnc2c1O (stereo not given) | x | 22µM* | 79µM* | u | 37% | x | 12-hLO 8HQ R1=i;KDM4E inh=23µM*
CC(C)(C)n1nnnc1C(c1cccs1)N1CCN(c2ccccc2)CC1 (stereo not given) | 6% | -6% | -20%[57.1 µM] | -10% | 9% | x
SMILES | Sfp inh | BAZ2B inh | JMJD2A Tudor inh | G9a inh | HP1b binding inh | ME-1 prolif | others
NC(=O)N(CCC(=O)O)c1ccccc1 | 9% | 50µM* | 9%[57.1 µM] | u | 16% | -12%[25.6 µM]
CC(=O)NC(c1cc(Cl)c2cccnc2c1O)C(C)C (stereo not given) | x | 79µM* | u | 9%[12.7 µM] | 32% | x | 12-hLO 8HQ R1=2.6µM*;KDM4E inh=23µM*
O=C(NCc1ccc(F)c(F)c1)C1CCC(=O)N(CC2CCCCC2)C1 (stereo not given) | 5% | -2% | -4% | 31% | 13% | x
c1ccc(-c2n[nH]c(-c3ccccn3)n2)nc1 | 20µM* | 0.71µM* | 1µM* | u | 29% | u
O=C(COC(=O)c1cnccn1)Nc1c(Cl)cc(Cl)cc1Cl | x | 8% | -7% | -9%[59 µM] | 45% | x
O=C(O)C[C@@H]1C(=O)O[C@@H]2C(COC(=O)c3cc(O)c(O)c(O)c3)O[C@@H](OC(=O)c3cc(O)c(O)c(O)c3)[C@@H](OC(=O)c3cc(O)c(O)c4c3[C@H]1[C@H](O)C(=O)O4)[C@H]2OC(=O)c1cc(O)c(O)c(O)c1 (stereo not given in full) | 45µM* | 0.71µM* | x | u | x | u
COc1ccc(CNC(=O)c2cnccn2)cc1 | 12% | 64% | -13% | u | 28% | x
CCOc1cc(N2CCOCC2)c(OCC)cc1NC(=O)Cc1ccccc1 | -6% | u | -31% | x | 3% | x
CN(c1ccccc1)S(=O)(=O)c1ccc(C(=O)Nc2nnc(C3CC3)o2)cc1 | 23% | u | -24% | 8% | 12% | x
COCCn1c(N)c(N(Cc2ccccc2)C(=O)Cc2ccccc2F)c(=O)[nH]c1=O | 15% | -13% | -8% | 21%[59 µM] | 34% | x
Cn1cc(CNC(=O)c2cc(-c3ccc(Br)cc3)nc3ccccc23)cn1 | 12% | -1% | 6% | u | 34% | x
CCN(CC)CCNC(=O)c1ccccc1N | 20% | -4% | 4% | -5%[59 µM] | 32% | x
CC(C)=CC[C@@H](O)C1=CC(=O)c2c(O)ccc(O)c2C1=O | 50µM* | x | x | 6.3µM* | x | 1.1µM*
COCCn1nnnc1C(c1ccccn1)N1CCN(c2cc(Cl)ccc2C)CC1 (stereo not given) | 3% | u | u | u | 21% | x
CC1(C)N([O-])C2=C(CCCC2)[N+]1=O | -2% | u | -20% | u | -1% | -15%[25.6 µM]
COC(=O)c1ccc(Cn2cc([N+](=O)[O-])cn2)cc1 | 18% | -15% | 1% | -2% | 28% | x
CCOC(=O)c1cccc(NC(=O)c2cc3cc4cc(OC)ccc4nc3s2)c1 | x | -29% | u | u | -6% | x
O=C(O)C1=CC(=C(c2ccc(O)c(C(=O)O)c2)c2ccc(O)c(C(=O)O)c2)C=CC1=O | -2% | 1.1µM* | x | 1.1µM* | x | -13%
CC(=O)NC(c1cc(F)c2cccnc2c1O)C(C)C (stereo not given) | x | 79µM* | x | 4%[12.7 µM] | x | x | 12-hLO 8HQ R1=i;KDM4E inh=20µM*

Bioassay records: PubChem BioAssay, National Center for Advancing Translational Sciences (NCATS)
